Compounds with a hit are over-represented: about 3.9% of the library has one in this group of screens.
UBC9 SUMO inh: SUMOylation inhibition. HTRF SUMOylation assay, SAE1/SAE2 + UBC9, in vitro. hit rate 0.36% among 290,000. inhibition, % at 35 µM. AID 2006. P63279; in the data active = inhibition above about 50%, passing the limit was not always enough; inconclusive = no clear call, values can overlap the other calls
ALR H2O2 inh: blocks human ALR sulfhydryl oxidase activity. P55789. purified ALR, DTT oxidation, H2O2 HRP-luminol luminescence. inhibition, % (concentration not given with the values). hit rate 3.8% among 290,000. AID 485317;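 active = mean replicate inhibition above about 79%, with every replicate also reaching it, limit read from the data; inconclusive = only one of the two criteria met; inactive = mean below limit and not every replicate reaching it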
Target sequence (P55789 whole entry, looked up): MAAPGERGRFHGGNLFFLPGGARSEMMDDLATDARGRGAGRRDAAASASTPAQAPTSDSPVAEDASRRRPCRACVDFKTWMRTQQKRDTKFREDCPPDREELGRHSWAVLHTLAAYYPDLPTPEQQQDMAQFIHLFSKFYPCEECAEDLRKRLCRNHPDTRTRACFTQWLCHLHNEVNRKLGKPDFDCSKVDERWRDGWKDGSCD
Cardio protect: protects H9c2 cardiomyocytes from peroxide injury. H2O2 injury protection, ATPLite, 2 h. protection from H2O2 cell death, % at 20 µM. hit rate 0.63% among 360,000. AID 588492;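 active = compounds giving at least 50% protection of heart cells from peroxide-induced death in the single-dose screen, raw or plate-pattern-corrected value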;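 also: 0% = DMSO wells with peroxide and 100% = DMSO wells without peroxide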
NTR1 ag: NTR1 (human) agonism. activation, % at 20 µM. P30989. NTR1-U2OS beta-arrestin-GFP spot imaging, agonist mode. AID 493036. hit rate 0.17% among 330,000;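 active = activation at or above 40% of the spot to cytoplasm intensity ratio, with at least 20 cells analyzed; inconclusive = wells under 20 cells, flagged as cytotoxic or low count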;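 also: 0% = DMSO without peptide and 100% = 100 nM NTR1 peptide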
Target sequence (P30989 whole entry, looked up): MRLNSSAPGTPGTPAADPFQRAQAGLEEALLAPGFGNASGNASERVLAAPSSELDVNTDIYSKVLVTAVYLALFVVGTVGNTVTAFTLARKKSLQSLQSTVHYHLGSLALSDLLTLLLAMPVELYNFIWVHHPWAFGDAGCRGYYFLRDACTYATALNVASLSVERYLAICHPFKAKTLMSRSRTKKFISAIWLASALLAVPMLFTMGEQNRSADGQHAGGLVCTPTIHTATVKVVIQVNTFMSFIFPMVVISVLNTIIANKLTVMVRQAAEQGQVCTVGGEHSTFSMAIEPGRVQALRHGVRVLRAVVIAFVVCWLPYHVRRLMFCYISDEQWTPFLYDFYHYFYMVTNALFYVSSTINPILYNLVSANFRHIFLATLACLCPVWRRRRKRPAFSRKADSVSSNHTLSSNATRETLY
Active calls of the source: *; u = inconclusive; x = no result shown.

SMILES	UBC9 SUMO inh	ALR H2O2 inh	Cardio protect	NTR1 ag
Cc1oc(-c2ccccc2Cl)nc1CSCC(=O)NC1CC1	34.4	98.0*	2.5	-2.4
Cc1oc2cc(O)ccc2c(=O)c1Oc1ccc(F)cc1	33.8	-16.4	1.3	0.1
Cn1cccc1CC(=O)N/N=C/c1ccc([N+](=O)[O-])cc1	20.2	98.9*	3.4	-0.8
Cc1cccc(C(=O)N=c2c(C#N)cc3c(=O)n4cccc(C)c4nc3n2Cc2ccco2)c1	26.8	x	47.6	13.9
CC(=O)C1=C(O)C(=O)N(c2ccc(O)cc2)C1c1ccc(C)cc1 (stereo not given)	12.8	98.8*	-3.9	-1.0
COc1ccc(Cn2nnc3c(=O)[nH]c(C(=O)NCCc4ccc(F)cc4)nc32)cc1OC	19.2	93.7*	-1.6	0.8
Nc1nc(-c2c[nH]c3ccccc23)cs1	7.0	87.0*	49.3*	-0.9
Cn1cnnc1SCc1ccc(C(=O)N=Nc2c(O)n(Cc3ccc(Cl)cc3)c3ccccc23)cc1	-0.5	x	53.5*	15.8
C[C@H](NC(=O)c1ccccc1)C(=O)Nc1nc(-c2ccccn2)cs1	2.6	-8.0	20.7	-1.5
N#CC1=C(N)SC(N)=C(C#N)C1c1ccc([N+](=O)[O-])cc1	-13.9	97.8*	5.1	1.0
CC(C)Oc1ccc(CNS(=O)(=O)c2csc(C(N)=O)c2)cc1	-4.6	-0.5	-9.1	1.9
CC(=O)Nc1cccc(-c2nn[nH]n2)c1	12.5	x	3.7	0.8
Clc1ccccc1CSc1snnc1-c1ccccc1	1.2	97.7*	-9.6	1.2
Cc1c(C(=O)Nc2ccc(S(N)(=O)=O)cc2)oc2ccc(Cl)cc12	22.1	-2.9	-1.2	1.3
O=C(C#Cc1ccccc1)Nc1ccc(F)cc1	-0.6	96.9*	5.3	3.3
Cc1ccc(C(=O)c2cc3c(cc2N)OCCO3)cc1	-15.0	x	10.3	-3.0
COc1ccc(Cc2c(O)nc(SCC(=O)NC34CC5CC(CC(C5)C3)C4)[nH]c2=O)cc1	10.6	24.5	1.7	1.2
O=C1c2ccccc2C(=O)N1CCCCNc1ccccc1	x	x	1.3	x
CC(=O)C1=C(O)C(=O)N(Cc2ccccc2)C1c1cccs1 (stereo not given)	-0.8	1.9	-4.7	-2.8
O=C(CCC(=O)N1CCN(C2CCCC2)CC1)Nc1nnc(C(F)(F)F)s1	32.0	-5.2	12.2	0.2
COc1cc(/C=N/Nc2nc3ccccc3[nH]2)cc(Br)c1OCC(=O)N(C)C	15.1	98.9*	11.1	0.7
CSc1ccc2c(c1)N(CCC1CCCCN1C)c1ccccc1S2 (stereo not given)	12.4	99.0*	-15.7	10.0
CCOC(=O)N1CCN(C2CC(=O)N(c3ccc(Cl)c(Cl)c3)C2=O)CC1 (stereo not given)	17.4	x	-5.9	0.3
CCOc1ccc(N(CC(=O)Nc2ccc(OC)cc2)C2=NC3CS(=O)(=O)CC3S2)cc1 (stereo not given)	8.9	98.6*	-3.6	0.0
CCc1c(O)nc(SCC(=O)Nc2nc3ccccc3s2)n(-c2ccc(C)cc2)c1=O	-11.0	98.1*	2.3	-0.4
SMILES	UBC9 SUMO inh	ALR H2O2 inh	Cardio protect	NTR1 ag
C(=N\Nc1nc2ccccc2[nH]1)/c1cccs1	1.2	98.7*	1.0	-7.4
Cc1nn(C)cc1CN(C)C(=O)c1ccc(OC2CCN(Cc3ccccn3)CC2)cc1	-3.3	29.3	-5.9	0.1
Cc1ccccc1CS(=O)(=O)c1ccc(C(=O)N2CCC(C)CC2)cc1[N+](=O)[O-]	0.1	97.2*	-15.1	-0.8
Cn1c(CNS(=O)(=O)c2cccc(Cl)c2)cc(=O)n(C)c1=O	5.3	-2.9	7.1	0.8
Cc1cc(NC(=O)c2cccc(S(=O)(=O)N3CCOCC3)c2)c2ccccc2n1	19.9	-4.2	2.0	1.9
COc1ccc(C(=O)CC(=O)O)c2c1C=CC(C)(C)O2	36.7	-1.7	-1.4	0.2
COc1ccc(NC(=O)COC(=O)C23CC4CC(CC(O)(C4)C2)C3)cc1Cl	x	-0.3	4.3	1.6
CCC(C)Nc1ccc(NC(C)CC)cc1 (stereo not given)	x	98.9*	-10.5	23.8
O=C(Oc1cccc(-n2cnnn2)c1)c1sc2ccccc2c1Cl	1.9	x	-6.7	1.7
c1ccc(NNC2=NCCS2)cc1	9.2	90.7*	-7.1	-2.5
O=C1C=C(O)c2c(O)cc(O)c(O)c2C1=O	x	97.9*	0.4	-1.4
CC1CCCN(c2nc3ccccc3nc2C(C#N)S(=O)(=O)c2ccccc2)C1 (stereo not given)	50.1*	-0.5	-13.5	2.8
COc1ccc(CCNC(=O)C2CCN(C(=O)c3cccc(Cl)c3)CC2)cc1OC	-4.6	-3.0	1.6	-0.8
NC(=O)c1ccccc1OCC(=O)Nc1cccnc1Cl	x	-2.1	52.6*	-0.2
Cn1c(SCc2ccc(C(=O)Nc3nccs3)cc2)nnc1-c1ccccc1	16.3	39.4	-7.2	-0.6
Cc1ccc(C(=O)C2=C(O)C(=O)N(Cc3cccnc3)C2c2ccc(Cl)c(Cl)c2)o1 (stereo not given)	14.5	87.6*	5.9	-0.2
CN(Cc1ccccc1)c1nnc(N)s1	3.6	u	0.7	-3.4
c1ccc(COc2ccc(OCCCNC3CCCC3)cc2)cc1	7.5	0.8	-8.6	-2.5
O=C(NN=C1CCCC1)c1cccc(Br)c1	14.6	43.1	4.2	-0.6
CSc1ccc(C2C(C(=O)c3ccco3)=C(O)C(=O)N2c2nnc(SC)s2)cc1 (stereo not given)	15.5	98.1*	2.9	1.3
Cc1cc(C)n(CC(=O)NC2CCCCC2)n1	-4.3	-3.4	-1.3	2.3
CCOc1cc(/C=C2/C(=O)NN(c3cccc(Cl)c3)C2=O)ccc1O	8.8	98.2*	-1.6	1.3
CC(C)(C)C(=O)NC(=S)Nc1ccccc1F	30.1	-11.8	-3.8	-1.6
COc1cc(C(=O)NCCc2nc3ccccc3n2C)cc(OC)c1OC	-14.9	-2.0	10.7	0.1
COc1ccc(Br)cc1CNC(=O)c1ccc2c(c1)N(C)CCS2	10.0	4.3	-1.7	-1.7
SMILES	UBC9 SUMO inh	ALR H2O2 inh	Cardio protect	NTR1 ag
CC(C)C[C@H](NC(=O)N1CCn2c1nc1ccccc12)C(=O)NCCc1ccccc1	-13.8	-63.8	-1.7	2.9
CCc1nc(SCC(=O)c2ccc3c(c2)OCCO3)c2ccccc2n1	-9.2	x	16.8	22.3
CCOCCn1c(CN2CCN(c3cccc(Cl)c3)CC2)nc2c1c(=O)n(C)c(=O)n2C	14.8	x	-4.7	3.3
CNc1nc(Nc2ccc(C(C)=O)cc2)nc(OC(C(F)(F)F)C(F)(F)F)n1	-14.8	100.3*	4.7	1.6
Cc1nn(C)cc1/C=C/C(=O)c1ccc(O)cc1	-7.5	98.8*	-11.9	3.8
CCc1c(O)nc(SCC(=O)Nc2ccccc2C)n(-c2ccc(C)cc2)c1=O	-1.5	u	-3.7	1.4
O=C(Nc1nc(-c2ccccn2)cs1)c1cccc(S(=O)(=O)N2CCOCC2)c1	x	-18.0	75.6*	5.1
C=C(C)CC(NCCc1ccccc1)c1ccco1 (stereo not given)	-9.9	x	-2.4	x
COc1ccc(CNC(=O)CSCc2ccccc2Cl)cc1	-15.7	98.1*	0.6	1.0
Cc1nc(N2CCN(c3ccccn3)CC2)c2c(C)c(C(=O)Nc3ccc(F)cc3F)sc2n1	-11.8	-8.2	6.6	3.1

High-throughput results as filed in PubChem BioAssay.
